Experimental findings from ChEMBL document CHEMBL4513216, “Probing the Open Global Health Chemical Diversity Library for Multistage-Active Starting Points for Next-Generation Antimalarials” (ACS Infect Dis, 2020) are described below.

The whole screen tested about 69,000 compounds, of which about 8,600 (12%) showed an effect of 50% or more. Many of the other results were omitted from the sample, so strong results are more common in it than they were.

This experiment deals with Plasmodium berghei. Description: Screen against P. berghei liver stage (PbLuc), transformed with Luciferase, at 10uM. It is filed as functional, HepG2. The note with it: tested at 10 uM.
In the case of `CC(=O)NCC(=O)N1CCC2(COCc3c(C)nc(N(C)C)nc32)C1` (stereo not drawn), the INHIBITION was -13.2%. As to `CC(C)Cc1cc(C(=O)N2CCC(C(=O)N3CCOCC3)CC2)on1`, the INHIBITION stood at 31.2%. With `Cc1c(C(=O)N2CCCN(S(C)(=O)=O)CC2)cnn1C` the figure was -4.96%.

Regarding `CCC(C)(CC(=O)OC)NCc1noc(C)n1` (stereo not drawn), the INHIBITION was -31.9%. Then `CC(=O)NC1CCCN(C(=O)Nc2nnc(C(C)C)s2)C1` (stereo not drawn), with 52%. With `CN1C(=N)NC(=O)/C1=C/c1ccc(-c2ccc(Br)cc2)o1` the figure was 10.1%.

For the compound `Cc1nc(C)n(CC2CCCN2Cc2cn3ccccc3n2)n1` (stereo not drawn), the INHIBITION was determined as -17.6%. Then `CC(=O)NCC(=O)NC1CCc2nccn2C1` (stereo not drawn), with 40.6%; and `CO[C@@H]1CCN(Cc2nccn2C)[C@H]1Cc1cccnc1`, with 32.2%; and `CCCn1nccc1NC(=O)CN1CCCC1Cn1cccn1` (stereo not drawn), with 12.3%. With `Cc1cc(C)n2ncc(CN3CCC(n4cc(CCO)nn4)CC3)c2n1` the figure was 58.6%; with `COc1ccc(-c2cc(C3CCCCCN3S(=O)(=O)N(C)C)on2)cc1` (stereo not drawn), 55.2%; with `Cc1nc(CN2CCc3ncnc(-c4ccncc4)c3CC2)cs1`, 27.6%.

`O=C(c1cnc(-c2ncccn2)s1)N1CCCC1Cn1cccn1` (stereo not drawn): the INHIBITION is given as -24.3%. Consider `CO[C@H]1CC[C@H]2[C@H]1OCCN2C(=O)CCOc1ccccc1`, for which the INHIBITION was 14%. With `CCc1noc(CN2CCN(CCO)CC2)n1` the figure was 15.8%; with `Cc1cc(C(=O)N2CCO[C@H]3[C@H](OCCN(C)C)CC[C@@H]32)c(C)[nH]1`, 24.3%.

Regarding `COc1ccc(C2SCC(=O)Nc3ccsc32)cc1OC` (stereo not drawn), the INHIBITION came out at 3.68%. Then `CC(C)c1nn(C)c(N2CCOCC2)c1CNC(C)c1ccco1` (stereo not drawn), with 4.52%; and `OCCN1CCC(c2csc(Nc3cnccn3)n2)CC1`, with 0.825%; and `CC(C)N1CCc2c(CNC(=O)c3nccn3C)cncc2C1`, with 24%. With `NC(=O)C1(CCCc2cccnc2)CCCN(c2ncccn2)C1` (stereo not drawn) the figure was 0.932%; with `CCn1cnc(NC(=O)N2CCC(c3ccc(Cl)cc3)C2)n1` (stereo not drawn), 58.2%.

With `CC(C)NC(=O)NCC1(COc2cnccn2)C[C@@H](O)[C@@H](O)C1` (stereo partly drawn), the INHIBITION is 45.2%. As to `Cc1ccc(NS(=O)(=O)c2cccc(C#N)c2)c(CN(C)C)c1`, the INHIBITION came to -0.613%.

As to `CC(C1CCN(Cc2cnn(C)c2C2CC2)CC1)N1CCN(C)CC1` (stereo not drawn), the INHIBITION was determined as 29%. Then `O=C(c1ccoc1)N1CC[C@H]2[C@H]1CCN2CC1CC1`, with -6.05%; and `CCOCC1CN(Cc2ccoc2)Cc2nn(CC3CC3)cc21` (stereo not drawn), with -19.4%; and `Cc1cccc(N2CCC3(CCCN(C(=O)c4cccnc4)C3)CC2)n1`, with -1.26%.

For the compound `O=C(O)[C@]12CCCN(C3CCOC3)C[C@H]1CN(c1nncs1)C2` (stereo partly drawn), the INHIBITION is 4.98%.

Consider `c1ccc2c(c1)CCN(c1nc(-c3ccncc3)nc3c1CCNC3)C2`, for which the INHIBITION was found to be 58%. With `CCCc1noc(CCC(=O)N2CCCC2Cn2cc(C)cn2)n1` (stereo not drawn) the figure was -13.5%; with `CCc1noc(C(C)N2CCN(CC)CC2)n1` (stereo not drawn), -54.6%; with `O=C(CNC1CCc2ncnn2C1)NCCc1cccs1` (stereo not drawn), 12.3%. As to `NS(=O)(=O)c1ccc(NCc2ccccc2)cc1C(F)(F)F`, the INHIBITION stood at 77.7%. As to `N#CCCN(C(=O)CN1CCCC1c1ccccc1Cl)c1ccccc1` (stereo not drawn), the INHIBITION amounted to 67.1%.

On to `CNC(=O)C1CCN(C(=O)CCn2cccn2)CC1`, for which the INHIBITION is listed as 62.8%. Then `COCCC(=O)N1CC[C@@H]2O[C@@H](C)C[C@H]2C1`, with 18.8%. Then `COCCNC(=O)c1sc2ccccc2c1C1CCC(CN)CC1` (stereo not drawn), with 3.48%.

As for `O=C(c1ccoc1)N1CCC2(CCC(=O)N2Cc2ccncc2)CC1`, the INHIBITION was determined as 43.8%.

Regarding `CCn1nnc2c1C(COC)CN(Cc1ccsc1)C2` (stereo not drawn), the INHIBITION is 21%.

Consider `O=S(=O)(N1CCOCC1)N1CCc2sccc2C1`, for which the INHIBITION was 76.8%. Then `O=C(Cn1ccnc1)N1C[C@@H]2CC[C@H](Oc3ccccc3Cl)[C@@H]2C1`, with 53.5%.

As for `COc1cccc(Nc2nc(C3CCNCC3)c3sc(C)c(C)n23)c1`, the INHIBITION is on record as 23.12%.

For the compound `CNC(=O)[C@@H](c1ccccc1)N1CCC[C@H]1C(=O)NCc1ccccn1`, the INHIBITION worked out at 34.6%.

For the compound `Cn1cc(C(=O)O)c(-c2ccc(F)cc2F)n1`, the INHIBITION came to 18%.

In the case of `CC(C)c1nn(C)c(Cl)c1CNCc1cccnc1N(C)C`, the INHIBITION was 57.5%.

For the compound `Cc1cnc(C(=O)N2Cc3ccccc3OC3(CCOCC3)C2)cn1`, the INHIBITION is listed as -6.92%. With `CN(C)C(=O)CN1CCCC2(CCN(c3ccsc3)C2=O)C1` (stereo not drawn) the figure was 40.4%. For `CC(=O)N1CCC(c2c(CN(C)C)cnc3cc(C)nn23)CC1`, the INHIBITION is recorded as -0.8%.

As to `CCS(=O)(=O)N(C)C1CCN(C(=O)c2cccc(Cl)c2)CC1`, the INHIBITION amounted to 61.8%. Then `O=C(NCCCn1cccn1)NCC(c1ccco1)N1CCCC1` (stereo not drawn), with -49.5%. With `COCCn1ccc2c(cnc3nc(SC)nn32)c1=O` the figure was 38.4%; with `O=S(=O)(c1ccc(Cl)cc1)N1CCN(CCCn2ccnc2)CC1`, 76.7%. Then `O=C(c1ccccn1)N1CCC2(CC1)CN(c1cncnc1)C(=O)CO2`, with 40.4%; and `Cc1cnc(N2C[C@H]3C[C@H](C(=O)N4CCN(C)CC4)N(C)[C@H]3C2)nc1`, with -18.2%. As for `COC(=O)c1cccc(NCC(=O)NC(N)=O)c1`, the INHIBITION worked out at -5.92%. With `Cc1cnc(C(=O)N2CC(=O)N(c3ccccc3Cl)CC2C)cn1` (stereo not drawn) the figure was 17%.
